# Assay results taken from ChEMBL document CHEMBL3988442, “University of Dundee, Small-Polar-MMV Screening Library” (2021).
# About 1,000 (1.4%) of roughly 69,000 compounds showed an effect of 50% or more. The sample as a whole holds a higher share of strong results than the screen did.
# Tested on: Leishmania donovani
# Assay: Leishmania intramacrophage assay
# Type: functional, organism-based
# Set-up: scale not given: in the data most compounds retested in dose-response had high values
smiles,measurement,setting,value
CC1=C(C(=O)N2CCCC(Cn3cc(CO)nn3)C2)OCCO1 (stereo not drawn),Percent Effect,"30.3 µM, […]",-4.102%
Cc1ccccc1-n1cnc(Cl)c1CO,Percent Effect,"30.3 µM, […]",0.1894%
NS(=O)(=O)c1cccnc1Nc1cccc(Cl)c1Cl,Percent Effect,"30.3 µM, […]",7.348%
NS(=O)(=O)c1cccnc1Nc1c(Cl)cccc1Cl,Percent Effect,"30.3 µM, […]",68.36%
NS(=O)(=O)c1cccnc1NCc1ccco1,Percent Effect,"30.3 µM, […]",37.64%
CC1Cc2ccccc2N1C(=O)Cn1nc(-c2cccs2)ccc1=O (stereo not drawn),Percent Effect,"30.3 µM, […]",31.43%
O=C1CC(c2ccc(C(=O)O)cc2)c2ncn(-c3ccccc3F)c2N1 (stereo not drawn),Percent Effect,"30.3 µM, […]",26.03%
CC(=O)Nc1nc(C(=O)NCc2ccc(N3CCCCCC3)nc2)cs1,Percent Effect,"30 µM, 30.03 µM",27.71%
CC(=O)Nc1nc(C(=O)Nc2ccc(N3CCCCC3)nc2)cs1,Percent Effect,"30 µM, 30.03 µM",56.06%
CC(=O)Nc1nc(C(=O)NCc2ccc(N3CCCC3)nc2)cs1,Percent Effect,30 µM,7.198%
Cc1cn2c(n1)CCC(NC(=O)CCC(F)(F)F)C2 (stereo not drawn),Percent Effect,"30 µM, 30.03 µM",-20.9%
CCc1ccc(CN2CCN(c3cccc(OC)c3)C(=O)C2)nc1,Percent Effect,"30.3 µM, […]",11.49%
COc1ccc(N2CCN(Cc3nc(CSC)no3)CC2=O)cc1,Percent Effect,"30.3 µM, […]",62.54%
CCc1nnc(CN2CCN(c3cccc(OC)c3)C(=O)C2)o1,Percent Effect,"30.3 µM, […]",85%
COc1cc(CN2CCN(c3cccc(OC)c3)C(=O)C2)cc(OC)c1,Percent Effect,"30 µM, 30.03 µM",-0.5901%
COCCc1noc(CN2CCN(c3ccc(OC)cc3)C(=O)C2C)n1 (stereo not drawn),Percent Effect,"30.3 µM, […]",6.497%
COc1ccc(N2CCN(Cc3nc(CSC)no3)C(C)C2=O)cc1 (stereo not drawn),Percent Effect,"30.3 µM, […]",-39.19%
O=C(Nc1ccccc1F)C1=NN(c2ccccc2)C(=O)CN1,Percent Effect,30 µM,-15.12%
Cc1cc(NCCc2c(C)n[nH]c2C)nc(-c2cccnc2)n1,Percent Effect,"30.3 µM, […]",4.777%
Cn1ccnc1CN(Cc1ccccn1)Cc1ccccc1Cl.O=C(O)CC(O)(CC(=O)O)C(=O)O,Percent Effect,"30.3 µM, […]",10.71%
O=C(Nc1ccc(Cl)cn1)c1cncc(C2CCNCC2)n1,Percent Effect,"30.3 µM, […]",-16.97%
COc1ccccc1C(=O)N1CCN(CCc2scnc2C)CC1,Percent Effect,"30.3 µM, […]",5.837%
CCS(=O)(=O)NCC(=O)Nc1cc(CC(C)(C)C)n[nH]1,Percent Effect,"30.3 µM, […]",-13.95%
Cc1cnn(C2CN(CCOc3cccc(C#N)c3)C2)c1,Percent Effect,"30.3 µM, […]",0.4339%
COc1ccc(C2CCCN2c2ccnc(C)c2Cl)c(OC)c1 (stereo not drawn),Percent Effect,"30.3 µM, […]",54.95%
COc1ccc(C2CCCN2c2cnccn2)c(OC)c1 (stereo not drawn),Percent Effect,"30.3 µM, […]",20.05%
COc1ccc(C2CCCN2c2nnc(C)s2)c(OC)c1 (stereo not drawn),Percent Effect,"30.3 µM, […]",1.461%
CCOc1cc(CNCCCn2ccnc2)cc(Cl)c1OCC,Percent Effect,"30.3 µM, […]",81.44%
CCOc1cc(CNCCCn2ccnc2)cc(Cl)c1OC,Percent Effect,"30.3 µM, […]",37.96%
CCOc1ccc(CNCCCn2ccnc2)cc1OC,Percent Effect,"30.3 µM, […]",3.86%
COc1ccc(C(=O)NCCCn2ccnc2)c(OC)n1,Percent Effect,"30 µM, 30.03 µM",10.91%
CCOc1ccc(NC(=O)N2CCC(n3cncn3)CC2)cc1Cl,Percent Effect,"30.3 µM, […]",-3.205%
COc1cc(CNCCn2ccnc2)cc2c1OCO2.Cl,Percent Effect,"30.3 µM, […]",27.41%
CCOc1ccc(CNCCCn2ccnc2)cc1Cl.Cl.Cl,Percent Effect,"30.3 µM, […]",68.16%
COCCCn1ccc(NC(=O)NCCCn2ccnc2)n1,Percent Effect,"30.3 µM, […]",2.018%
CCOc1ccc(CNCCCn2ccnc2)cc1Br,Percent Effect,"30 µM, 30.03 µM",80.37%
CN(C)C(=O)COCc1nn(C)c2c1CCN(Cc1ccco1)C2.O=C(O)C(F)(F)F,Percent Effect,"30.3 µM, […]",23.44%
O=C(NCC(F)F)c1ccc(S(=O)(=O)N2CCCC(O)C2)cc1 (stereo not drawn),Percent Effect,"30.3 µM, […]",15.51%
CN(C)Cc1ccc(C(=O)N2CCCC(n3cccn3)C2)cc1 (stereo not drawn),Percent Effect,"30.3 µM, […]",-1.565%
Cc1nn(C)c(N(C)C)c1CNC1CCc2c(Cl)cccc21.Cl (stereo not drawn),Percent Effect,30 µM,34.54%
O=C([C@@H](O)Cc1ccccc1)N1CCCn2cncc2C1,Percent Effect,"30.3 µM, […]",13.9%
Cn1ccc(C(=O)Nc2nc(-c3ccc4c(c3)CCO4)cs2)cc1=O,Percent Effect,"30.3 µM, […]",32.33%
O=C(O)C(F)(F)F.O=C(c1ccc(F)cc1)N1C[C@@H]2COC[C@]2(COc2cccnc2)C1,Percent Effect,"30.3 µM, […]",16.14%
O=C(O)C(F)(F)F.O=C(c1cc(C2CC2)on1)N1C[C@@H]2COC[C@]2(COc2cccnc2)C1,Percent Effect,"30.3 µM, […]",50.64%
O=C(COc1ccccc1)N1C[C@@H]2COC[C@]2(COc2cccnc2)C1.O=C(O)C(F)(F)F,Percent Effect,"30.3 µM, […]",29.31%
CC(C)(C)c1cc(CN2C[C@H]3CC[C@@H]2CN(Cc2ccccn2)C3)n[nH]1,Percent Effect,"30.3 µM, […]",4.97%
CC(C)N(C)S(=O)(=O)N(Cc1cccs1)CC1CCCO1 (stereo not drawn),Percent Effect,"30.3 µM, […]",-50.49%
CC(C)c1cc(NCc2csc(C(C)C)n2)nc(N)n1,Percent Effect,"30.3 µM, […]",50.61%
CC(C)c1nc(CNc2ccc(CNS(C)(=O)=O)cc2)cs1,Percent Effect,"30.3 µM, […]",21.12%
CC(C)c1cc(NCc2csc(N(C)C)n2)nc(N)n1,Percent Effect,"30.3 µM, […]",41.43%
Cn1cc(CN2CCCC3(CCN(C(=O)c4ccccn4)C3)C2)cn1.O=C(O)C(F)(F)F.O=C(O)C(F)(F)F.O=C(O)C(F)(F)F (stereo not drawn),Percent Effect,"30.3 µM, […]",77.43%
Cn1cc(CN2CCCC3(CCN(C(=O)c4cnccn4)C3)C2)cn1.O=C(O)C(F)(F)F.O=C(O)C(F)(F)F (stereo not drawn),Percent Effect,"30.3 µM, […]",26.24%
O=C(O)C(F)(F)F.O=C(c1ccccn1)N1CCC2(CCCN(c3nncs3)C2)C1 (stereo not drawn),Percent Effect,"30.3 µM, […]",54.23%
Cn1cc(CN2CCC3(CC2)CCN(Cc2ccccn2)CC3)cn1,Percent Effect,"30.3 µM, […]",-5.313%
Cc1cnc(C(=O)N2CCC3(CCCN(c4nncs4)C3)C2)cn1 (stereo not drawn),Percent Effect,"30.3 µM, […]",29.83%
Cn1cc(CN2CCC3(CCCN(Cc4ccccn4)C3)CC2)cn1,Percent Effect,"30 µM, 30.03 µM",51.96%
Cn1cc(CN2CCCC23CCN(C(=O)c2ccccn2)CC3)cn1.O=C(O)C(F)(F)F,Percent Effect,"30.3 µM, […]",-2.86%
O=C(O)C(F)(F)F.O=C(c1ccco1)N1CCCC2(CCN(c3nncs3)C2)C1 (stereo not drawn),Percent Effect,"30.3 µM, […]",36.42%
Cc1cccc(CN2CCC3(CCCN(Cc4cnn(C)c4)C3)C2)n1.O=C(O)C(F)(F)F.O=C(O)C(F)(F)F (stereo not drawn),Percent Effect,"30.3 µM, […]",37.49%
CCOc1ccc(NC(=O)N(C)Cc2cnn(C)c2)c(C)c1,Percent Effect,"30.3 µM, […]",28.5%
CC(C)N1CCO[C@H]2CN(C(=O)c3ccoc3)C[C@H]21.O=C(O)C(F)(F)F,Percent Effect,"30 µM, 30.03 µM",-20.99%
Cn1cnc2c1C(COCc1cccnc1)N(Cc1ccccn1)CC2 (stereo not drawn),Percent Effect,"30 µM, 30.03 µM",6.459%
CC(C)(C)c1n[nH]c(C2CN(Cc3nnc(C4CCC4)o3)CCO2)n1 (stereo not drawn),Percent Effect,30 µM,11.21%
